Assay results: PubChem BioAssay
The source made the active and inactive calls. Unless noted, no rule for the calls is given here.

Tests used:
[1] = compounds binding Alexa647 anti-His antibody – biochemical, small-molecule microarray, 635 nm fluorescence, artefact control for SMM control protein annotation, primary screen (AID 1128); conditions: higher = more signal;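 also: score merges feature fluorescence with signal-to-noise for each printed compound spot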
[2] = test system: Human papillomavirus type 1a E7 protein (residues 1-88); test: HPV1a E7 small-molecule binders, primary screen, biochemical, small-molecule microarray, residues 1-88, 635 nm (AID 1129); conditions: small-molecule microarray binding, fluorescence 635 nm; higher = more signal
[3] = target: Focal adhesion kinase 1 (Homo sapiens) (UniProt Q05397); test: PTK2 protein binding on printed compound slides – biochemical, small-molecule microarray, 635/667 nm fluorescence, BSA, DTT, primary screen (AID 1130); conditions: 635 nm fluorescence, higher = more signal;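 also: composite of spot emission at 667 nm and signal to noise over triplicate slides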
[4] = test system: Fibrinogen (Alexa647-labelled); test: Alexa647-fibrinogen binding to printed small molecules – biochemical, small-molecule microarray, 635/667 nm fluorescence, artefact control for SMM control-protein annotation, profiling panel (AID 1131); conditions: fibrinogen-A647 binding fluorescence, higher = more signal;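 also: z-score merges 667 nm fluorescence with per-spot signal-to-noise over triplicate slides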
[5] = target: Follistatin (Homo sapiens) (UniProt P19883); test: FST protein binding to printed compounds – biochemical, small-molecule microarray, 635/667 nm fluorescence, primary screen (AID 1132); conditions: 635 nm fluorescence, higher = more signal
[6] = target: Fibroblast growth factor 2 (Homo sapiens) (UniProt P09038); test: basic fibroblast growth factor binding to printed compounds – biochemical, small-molecule microarray, 635/667 nm fluorescence, primary screen (AID 1133); conditions: FGF2, fluorescence 635/667, higher = more signal
[7] = JC-1 mitochondrial potential readout, lung cancer cells – cell-based, A549, JC-1 fluorescence, basal, 24 h, 100 nL, profiling panel (AID 1138); conditions: higher = more signal;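 also: A549 lung adenocarcinoma cells under basal conditions with no added stimulus; test concentration not given here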
[8] = test system: Lefty1; test: Lefty1 protein binding to printed compounds – biochemical, small-molecule microarray, 635/667 nm fluorescence, primary screen (AID 1139); conditions: fluorescence 635/667, higher = more signal
[9] = test system: wheat germ agglutinin (Triticum aestivum), Alexa647-labelled; test: Alexa647-WGA lectin binding to printed small molecules – biochemical, small-molecule microarray, 635/667 nm fluorescence, artefact control for SMM control-protein annotation, profiling panel (AID 1140); conditions: WGA-A647 binding, 635 nm fluorescence, higher = more signal;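 also: score merges 667 nm feature emission with signal to noise over triplicate slides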
[10] = target: Luciferin 4-monooxygenase (Photinus pyralis) (UniProt P08659); test: inhibition of purified Photinus pyralis luciferase – biochemical, luminescence, purified enzyme, 2006 set, primary screen (AID 1141); conditions: purified firefly luciferase, SteadyGlo luminescence, 30 min; higher = more signal, called active from +8 up or from −8 down;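 also: cell-free assay with purified firefly luciferase at 100 ng per well in PBS; test concentration not given here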
[11] = test system: Wnt5a (protein binding on small-molecule microarray); test: small molecules binding Wnt5a protein – biophysical, small-molecule microarray, 635/667 nm fluorescence, primary screen (AID 1142); conditions: 635 nm fluorescence, higher = more signal;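 also: fluorescence read at 667 nm with signal to noise per printed feature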
[12] = ATP-based viability of Huh7 replicon cells – cell-based, CellTiter-Glo luminescence, basal, 48 h, cytotoxicity control for HCV replication inhibitor project, primary screen (AID 1143); conditions: higher = more signal, called active from +8 up or from −8 down;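 also: Huh7 hepatoma cells carrying a hepatitis C replication reporter with no stimulus; test concentration not given here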
[13] = Pseudomonas biofilm growth suppression – PAO1 strain, BacTiter-Glo luminescence, LB-PBS, primary screen (AID 1144); conditions: P. aeruginosa PAO1 biofilm, 12 h, higher = more signal
[14] = basal CRE-LacZ reporter activity in PC12 – cell-based, unstimulated, primary screen (AID 1145); conditions: no forskolin, luminescence, 4.5 h, higher = more signal, called active from +8 up or from −8 down
[15] = forskolin-driven CRE-LacZ activity in PC12 – cell-based, CRE-LacZ reporter, forskolin-stimulated, primary screen (AID 1146); conditions: luminescence, 4.5 h, higher = more signal, called active from +8 up or from −8 down;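 also: PC12 cells with 6xCRE LacZ reporter stimulated by forskolin 10 µM; beta-galactosidase reporter signal reflecting CREB driven transcription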
[16] = target: Streptavidin (Streptomyces avidinii) (UniProt P22629); test: compounds binding control protein streptavidin – biophysical, small-molecule microarray, 635/667 nm fluorescence, artefact control for SMM compound annotation, primary screen (AID 1147); conditions: higher = more signal;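 also: signal reflects streptavidin binding to arrayed compounds as a control protein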
[17] = probe aInhba binding on compound microarray – biochemical, small-molecule microarray, 635/667 nm fluorescence, primary screen (AID 1148); conditions: higher = more signal;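 also: score merges 667nm spot fluorescence with signal-to-noise for antibody binding to printed compounds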
[18] = target: Torsin-1A (Homo sapiens) (UniProt O14656); test: TOR1A wild-type binding on microarray – cell lysate, small-molecule microarray, lysate, 635/667 nm, primary screen (AID 1149); conditions: COS7 hTOR1A-WT lysate, 635 nm fluorescence, higher = more signal
[19] = target: Torsin-1A (Homo sapiens) (UniProt O14656); test: torsin A mutant lysate binding on microarrays – cell lysate, small-molecule microarray, COS7 lysate, 635/667 nm fluorescence, primary screen (AID 1150); conditions: COS7 hTOR1A mutant lysate, 635 nm fluorescence, higher = more signal;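 also: score pools 667 nm emission and signal to noise measuring lysate protein binding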
[20] = test system: Sonic hedgehog protein (Shh); test: Sonic hedgehog microarray binding compounds – biochemical, small-molecule microarray, 635/667 nm fluorescence, primary screen (AID 1151); conditions: 635 nm fluorescence, higher = more signal;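 also: Shh protein binding to compounds spotted on small-molecule microarray slides; score combines spot fluorescence intensity with signal-to-noise across triplicate slides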

Torsin-1A (Homo sapiens), sequence (O14656 whole entry, looked up): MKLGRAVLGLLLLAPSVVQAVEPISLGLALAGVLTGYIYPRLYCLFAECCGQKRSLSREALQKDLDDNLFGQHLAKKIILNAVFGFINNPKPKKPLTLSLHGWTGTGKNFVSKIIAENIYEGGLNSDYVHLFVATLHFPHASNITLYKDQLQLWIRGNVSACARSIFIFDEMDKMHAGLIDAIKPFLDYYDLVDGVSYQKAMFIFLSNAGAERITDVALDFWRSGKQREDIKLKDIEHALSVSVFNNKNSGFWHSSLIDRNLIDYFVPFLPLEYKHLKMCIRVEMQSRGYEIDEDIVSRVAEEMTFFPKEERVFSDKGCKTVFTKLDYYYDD
Follistatin (Homo sapiens), sequence (P19883 whole entry, looked up): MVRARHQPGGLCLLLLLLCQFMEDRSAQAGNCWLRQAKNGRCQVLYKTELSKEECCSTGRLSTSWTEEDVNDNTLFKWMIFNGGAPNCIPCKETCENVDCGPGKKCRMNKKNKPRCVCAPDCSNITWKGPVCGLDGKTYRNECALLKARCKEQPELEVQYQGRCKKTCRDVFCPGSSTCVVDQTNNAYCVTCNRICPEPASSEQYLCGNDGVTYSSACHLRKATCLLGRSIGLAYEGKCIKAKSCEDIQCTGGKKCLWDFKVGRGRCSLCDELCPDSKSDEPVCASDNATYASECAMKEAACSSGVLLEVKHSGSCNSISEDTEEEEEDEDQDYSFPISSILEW
Focal adhesion kinase 1 (Homo sapiens), sequence (Q05397 whole entry, looked up): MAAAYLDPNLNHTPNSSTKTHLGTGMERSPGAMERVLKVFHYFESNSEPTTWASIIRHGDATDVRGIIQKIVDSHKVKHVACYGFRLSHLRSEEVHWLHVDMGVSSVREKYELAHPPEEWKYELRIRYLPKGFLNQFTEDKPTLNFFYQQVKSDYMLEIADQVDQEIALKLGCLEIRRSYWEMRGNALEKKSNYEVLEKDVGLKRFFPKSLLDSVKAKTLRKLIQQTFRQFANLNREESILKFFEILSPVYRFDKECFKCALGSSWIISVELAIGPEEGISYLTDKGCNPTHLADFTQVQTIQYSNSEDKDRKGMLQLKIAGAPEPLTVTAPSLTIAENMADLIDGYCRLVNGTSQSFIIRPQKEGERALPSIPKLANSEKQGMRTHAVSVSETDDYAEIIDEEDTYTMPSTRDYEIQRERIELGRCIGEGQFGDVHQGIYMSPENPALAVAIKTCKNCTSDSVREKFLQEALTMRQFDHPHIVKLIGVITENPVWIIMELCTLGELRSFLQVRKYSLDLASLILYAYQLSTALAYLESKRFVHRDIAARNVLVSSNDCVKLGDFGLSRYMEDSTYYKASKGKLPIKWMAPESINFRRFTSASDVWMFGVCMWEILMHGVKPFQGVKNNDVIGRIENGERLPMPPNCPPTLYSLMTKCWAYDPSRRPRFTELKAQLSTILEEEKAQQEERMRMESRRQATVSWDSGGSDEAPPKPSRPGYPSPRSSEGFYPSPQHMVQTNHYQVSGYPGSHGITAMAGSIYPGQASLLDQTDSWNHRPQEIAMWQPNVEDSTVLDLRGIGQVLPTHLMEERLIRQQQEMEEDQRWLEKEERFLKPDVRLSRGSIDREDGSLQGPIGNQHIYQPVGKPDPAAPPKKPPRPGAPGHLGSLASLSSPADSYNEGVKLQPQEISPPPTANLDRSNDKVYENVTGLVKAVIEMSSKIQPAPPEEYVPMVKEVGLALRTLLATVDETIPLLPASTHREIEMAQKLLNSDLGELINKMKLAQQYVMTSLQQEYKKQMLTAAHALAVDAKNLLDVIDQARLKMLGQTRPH
Luciferin 4-monooxygenase (Photinus pyralis), sequence (P08659 whole entry, looked up): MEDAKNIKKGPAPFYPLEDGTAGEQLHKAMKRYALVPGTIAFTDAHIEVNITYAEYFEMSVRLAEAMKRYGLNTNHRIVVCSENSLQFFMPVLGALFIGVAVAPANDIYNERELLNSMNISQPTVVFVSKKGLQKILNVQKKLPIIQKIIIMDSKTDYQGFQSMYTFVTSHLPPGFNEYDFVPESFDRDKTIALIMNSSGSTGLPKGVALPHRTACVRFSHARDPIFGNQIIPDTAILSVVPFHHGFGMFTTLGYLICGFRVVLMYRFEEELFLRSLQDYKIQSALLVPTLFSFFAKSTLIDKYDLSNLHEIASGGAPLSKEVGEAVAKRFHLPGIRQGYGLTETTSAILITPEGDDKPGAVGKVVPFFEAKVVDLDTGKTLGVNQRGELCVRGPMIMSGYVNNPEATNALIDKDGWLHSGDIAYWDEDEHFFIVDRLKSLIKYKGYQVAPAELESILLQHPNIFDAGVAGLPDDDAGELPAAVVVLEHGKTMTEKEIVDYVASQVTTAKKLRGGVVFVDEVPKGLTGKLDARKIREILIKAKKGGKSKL
Streptavidin (Streptomyces avidinii), sequence (P22629 whole entry, looked up): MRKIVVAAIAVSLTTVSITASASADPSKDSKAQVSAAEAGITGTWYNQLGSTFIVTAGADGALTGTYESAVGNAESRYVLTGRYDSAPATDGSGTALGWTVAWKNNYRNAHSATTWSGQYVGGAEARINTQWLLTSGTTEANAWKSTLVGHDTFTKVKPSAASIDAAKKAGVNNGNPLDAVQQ
Fibroblast growth factor 2 (Homo sapiens), sequence (P09038 whole entry, looked up): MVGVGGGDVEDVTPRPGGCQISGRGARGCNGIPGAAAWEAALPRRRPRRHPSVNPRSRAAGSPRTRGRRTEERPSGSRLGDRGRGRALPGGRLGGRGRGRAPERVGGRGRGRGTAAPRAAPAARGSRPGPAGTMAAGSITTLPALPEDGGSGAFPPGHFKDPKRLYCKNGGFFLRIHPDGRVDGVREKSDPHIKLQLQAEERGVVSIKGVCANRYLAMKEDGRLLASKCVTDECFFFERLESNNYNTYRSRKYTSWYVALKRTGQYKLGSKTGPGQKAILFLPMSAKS

Structure (SMILES) | composite z-score [1] | composite z-score [2] | composite z-score [3] | composite z-score [4] | composite z-score [5] | composite z-score [6] | z-score [7] | composite z-score [8] | composite z-score [9] | z-score [10] | composite z-score [11] | z-score [12] | z-score [13] | z-score [14] | z-score [15] | composite z-score [16] | composite z-score [17] | composite z-score [18] | composite z-score [19] | composite z-score [20]
CCN1C(=O)[C@H]2[C@H]3[C@H](O)[C@H](O)CC(=NOC(C)CN4CCCCc5nc(C)c(C)cc54)[C@@H]3CC[C@H]2C1=O (stereo not given in full) | 2.1 | 0.0084 | 0.167 | -0.323 | 0.861 | 0.541 | 0.0743 | 0.672 | 0.0283 | 0.161 (inactive) | 0.185 | 0.06 (inactive) | 1.07 (inactive) | 0.778 (inactive) | 0.618 (inactive) | -0.0098 | -0.024 | 0.763 | 0.769 | 0.809
CC(C)NC(=O)[C@@]1(c2ccc([N+](=O)[O-])cc2)CC(=O)N(CC23CC4CC(CC(C4)C2)C3)[C@@H]1c1ccc(CO)cc1I | 0.0833 | 1.14 | 0.457 | -0.206 | 1.06 | 0.444 | 1.01 | -0.167 | 0.403 | 0.355 (inactive) | 0.492 | -5.69 (inactive) | 0.017 (inactive) | 0.531 (inactive) | 0.0456 (inactive) | 0.131 | 0.0435 | 0.484 | 0.369 | 0.746
CCOC(=O)NN=C1C[C@@H](O)[C@@H](O)[C@@H]2[C@@H]3C(=O)N(C(C)(C)C)C(=O)[C@@H]3CC[C@@H]12 | -0.889 | -0.461 | 0.291 | -0.417 | -0.686 | 0.638 | 0.0179 | -0.519 | -1.19 | 0.413 (inactive) | -0.263 | 0.312 (inactive) | 0.125 (inactive) | -0.0246 (inactive) | 0.244 (inactive) | -0.784 | -0.0849 | 0.527 | 0.541 | -0.36
CCOC(=O)NN=C1C[C@@H](O)[C@@H](O)[C@@H]2[C@@H]3C(=O)N(CC)C(=O)[C@@H]3CC[C@@H]12 | 0.249 | 0.707 | 0.25 | 0.356 | 0.314 | -0.0549 | 0.0102 | 0.476 | -0.203 | 0.439 (inactive) | -0.0087 | 0.225 (inactive) | -0.0164 (inactive) | -0.205 (inactive) | 0.104 (inactive) | -0.124 | -0.324 | 0.0252 | -0.0727 | 0.784
C[C@H](c1ccccc1)N1C(=O)[C@H]2[C@H]3[C@H](O)[C@H](O)CC(=O)[C@@H]3CC[C@H]2C1=O | 0.62 | -0.0909 | 0.0546 | 0.436 | 0.469 | 0.51 | 0.47 | 0.515 | 0.286 | 0.569 (inactive) | 0.507 | -1.37 (inactive) | 0.00143 (inactive) | -0.885 (inactive) | -0.997 (inactive) | 0.239 | -0.0059 | 0.458 | 0.208 | 0.694
COCC1=C2[C@@H](CCc3ccccc3)OB(O)C[C@@H]2n2c(=O)n(-c3ccccc3)c(=O)n2C1 | 0.241 | -0.028 | -0.0493 | -0.434 | 0.133 | 0.506 | 0.581 | 0.336 | -0.228 | -1.19 (inactive) | 0.102 | -0.405 (inactive) | 0.523 (inactive) | 2.22 (inactive) | -0.714 (inactive) | -0.324 | -0.082 | -0.0531 | -0.066 | 0.966
c1ccc(C2NCCc3c2[nH]c2ccccc32)cc1 (stereo not given) | 0.191 | -0.805 | -0.0707 | -1.82 | 0.236 | 0.737 | -0.104 | 0.588 | 0.466 | 0.495 (inactive) | -0.18 | -0.92 (inactive) | -0.0191 (inactive) | -0.253 (inactive) | -1.11 (inactive) | -0.26 | -0.101 | 0.586 | 0.462 | -0.12
CCOC(=O)NN=C1C[C@@H](O)[C@@H](O)[C@@H]2[C@@H]3C(=O)N(C4CCCCC4)C(=O)[C@@H]3CC[C@H]12 | 0.0946 | 0.832 | 0.25 | 0.657 | 0.061 | 0.0615 | -1.13 | 0.78 | 0.395 | 0.63 (inactive) | -0.064 | -0.779 (inactive) | 0.786 (inactive) | 0.341 (inactive) | 0.174 (inactive) | -0.0615 | -0.111 | 0.218 | 0.568 | 0.369
O=C1CCCC2OC12C(O)CCc1ccccc1 (stereo not given) | 0.259 | -0.0206 | 0.0538 | 0.558 | 0.321 | 0.268 | 0.112 | 0.279 | -0.0681 | -0.443 (inactive) | 0.154 | 0.564 (inactive) | 0.357 (inactive) | 1.18 (inactive) | 0.0396 (inactive) | 0.035 | -0.214 | 0.0994 | -0.0582 | 0.174
